Experimental data taken from PubChem BioAssay (Tox21).
Values joined by “and” are separate entries in the source; they are usually repeats but may differ in a detail not shown here. Equal values may be shown once. Records with an inconclusive call do not appear. The source holds several records for some structures; these can differ, active in one and inactive in another. Active and inactive are the calls of the source. Unless noted, calls follow the shape of the dose curve; as a rule, active = well fitted curve in the direction sought with a large enough effect in the repeat runs; inconclusive = weak or mixed curves; inactive = no such curve, though single readings can be large; an effect the other way counts as inactive or inconclusive.

Legend:
[1] = qHTS RealTime-Glo MT Cell Viability Assay in HepG2 cells - 16 hour (AID 1224885); also: nearly all actives have a fitted effect of over 50% in size
Method in brief: (§1)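 Cells + NanoLuc/prosubstrate dispensed (600 cells/well) → 5 h at 37 C/5% CO2 → compounds in DMSO transferred → 40 h incubation at 37 C, luminescence read at 0, 8, 16, 24, 32, 40 h.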

[2] = qHTS RealTime-Glo MT Cell Viability Assay in HEK293 cells - 24 hour (AID 1224886); also: nearly all actives have a fitted effect of over 50% in size; also: potency is read from the fitted curve at half-maximal effect; as to activity change, negative = cytotoxicity: top concentration of the series differs between compounds
Method in brief: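 Tox21 10K qHTS, HEK293, 600 cells/well, RealTime-Glo reagent co-dispensed with cells; 5 h preincubation, compound by pintool, 37 C, luminescence at 0–40 h.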

[3] = qHTS RealTime-Glo MT Cell Viability Assay in HEK293 cells - 8 hour (AID 1224887); also: top concentration of the series differs between compounds; nearly all actives have a fitted effect of over 50% in size
Method in brief: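 600 cells/well were plated with the nonlytic NanoLuc/prosubstrate reagent, pre-incubated 5 h, then given 23 nL of compound in DMSO. Incubation at 37 C for 40 h, with luminescence from viable-cell-reduced substrate read repeatedly from 0 h.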

[4] = A CellTox Green Cytotoxicity Assay to monitor cytotoxicity in HEK293 cells - 16 hour (AID 1224888); also: nearly all actives have a fitted effect of over 35% in size
Method in brief: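 HEK293 cells, 600/well, were preincubated 5 hours and then exposed to compounds at 37 C for up to 40 hours. A cell-impermeant cyanine dye staining dead-cell DNA was read by fluorescence at 0, 8, 16, 24, 32 and 40 h time points.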

[5] = A CellTox Green Cytotoxicity Assay to monitor cytotoxicity in HepG2 cells - 8 hour (AID 1224890); also: nearly all actives have a fitted effect of over 45% in size
Method in brief: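 HepG2 cells, 600/well, preincubated 5 h with CellTox Green dye, then exposed to Tox21 compounds in DMSO at 37 C for up to 40 h. Dead-cell DNA fluorescence read at the indicated time point.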

[6] = qHTS assay to identify small molecule antagonists of the androgen receptor (AR) signaling pathway using the MDA cell line in the presence of 0.5 nM R1881 - cell viability counter screen (AID 1259242); also: nearly all actives have a fitted effect of over 45% in size
Method in brief: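 MDA-kb2 cells (MMTV-luciferase, AR/GR responsive) were treated with compounds plus 0.5 nM R1881 (final) for 16 hr at 37C, 0% CO2. Viability was then read in the same wells as live-cell protease fluorescence (CellTiter-Fluor, 30 min).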

[7] = target: Estrogen receptor (Homo sapiens) (UniProt P03372); test: qHTS assay to identify small molecule antagonists of the estrogen receptor alpha (ER-alpha) signaling pathway using the BG1 cell line in the presence of 0.1 nM 17-beta-estradiol (AID 1259244); also: nearly all actives have a fitted effect of over 50% in size; also: potency is read from the fitted curve at half-maximal effect
Method in brief: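 VM7Luc4E2 cells (endogenous full-length ER-alpha, 4×ERE-luciferase), kept 5 days in phenol red-free, charcoal-stripped FBS medium; 4,000 cells/well. Compounds added with 0.1 nM (final) 17beta-estradiol, 22 hr at 37C; luminescence read with ONE-Glo after 30 min.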

[8] = qHTS assay to identify small molecule HDAC inhibitors (AID 1259364); also: top concentration of the series differs between compounds; nearly all actives have a fitted effect of over 45% in size
Method in brief: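 Wild-type HCT-116 cells, plated overnight at 37 C, exposed to compounds 2 hr at 37 C; luminogenic HDAC-Glo substrate then added 30 min at room temperature. Luminescence reports relative endogenous class I/II HDAC activity.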

[9] = qHTS assay to identify small molecule HDAC inhibitors - cell viability counter screen (AID 1259365)
Method in brief: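 Cytotoxicity was gauged in wild-type HCT-116 cells after a brief 2hr treatment with DMSO-dissolved compounds at 37C and 5% CO2, using CellTiter-Glo luminescence developed for 30min at room temperature.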

[10] = qHTS assay to identify small molecule agonists of the sonic hedgehog signaling (Shh) pathway - cell viability counter screen (AID 1259366); also: nearly all actives have a fitted effect of over 50% in size; also: potency is read from the fitted curve at half-maximal effect
Method in brief: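 Stable Gli1-Luc NIH/3T3 clone, 2,000 cells/well. Compound exposure 24hr at 37C. Read-out: CellTiter-Fluor fluorescence.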

[11] = qHTS assay to identify small molecule antagonists of the sonic hedgehog signaling (Shh) pathway - cell viability counter screen (AID 1259367); also: nearly all actives have a fitted effect of over 55% in size; also: potency is read from the fitted curve at half-maximal effect
Method in brief: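 NIH/3T3-derived Gli1-Luc reporter cells (2,000 per well) rested 4 hr at 37 C, then received DMSO compounds plus conditioned medium. After 23 hr of treatment, CellTiter-Fluor was added for 1 hr at 37C and fluorescence read.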

[12] = qHTS assay to identify small molecule antagonists of the sonic hedgehog signaling (Shh) pathway (AID 1259369; calls by dose curve; also: nearly all actives have a fitted effect of over 45% in size; also: potency is read from the fitted curve at half-maximal effect)
Method in brief: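 NIH/3T3-derived Gli1-Luc reporter cells plated 4 h, dosed with compound, then stimulated with conditioned medium for 24 h at 37 C. Firefly luciferase luminescence read after 30 min with detection reagent at room temperature.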

[13] = target: Estrogen receptor beta (Homo sapiens) (UniProt Q92731); test: qHTS assay to identify small molecule antagonists of the estrogen receptor beta (ER-beta) signaling pathway (AID 1259378; active = well fitted inhibition curve with a large enough effect in the signal ratio in the repeat runs, not every such curve was filed as active; the % refers to the signal ratio)
Method in brief: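 ER-beta-UAS-bla HEK293T (GripTite) cells in 2% charcoal-stripped FBS medium were preincubated 6 hr at 37C, dosed with compound, then stimulated with 1 nM E2 (final) for 16 hr; beta-lactamase reporter read by B/G FRET fluorescence after 2 hr substrate loading.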

[14] = qHTS assay to identify small molecule agonists of the androgen receptor (AR) signaling pathway in the presence of an antagonist - cell viability counter screen (AID 1259379); also: nearly all actives have a fitted effect of over 25% in size; also: potency is read from the fitted curve at half-maximal effect;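 as to activity change, negative = cytotoxicity: MDA-kb2 human breast cancer cells carrying an MMTV luciferase reporter; series mostly up to about 92 µM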
Method in brief: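 MDA-kb2 cells (MMTV-luciferase, AR/GR), 3,000/well, 5 h attachment, then 3.0 µM nilutamide (final) and compounds at 15 concentrations. Viability by CellTiter-Fluor fluorescence after 16 h at 37 °C, 0% CO2, in the reporter wells.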

[15] = qHTS assay to identify small molecule antagonists of the estrogen receptor alpha (ER-alpha) signaling pathway using the BG1 cell line in the presence of 0.1 nM 17-beta-estradiol - cell viability counter screen (AID 1259241); also: nearly all actives have a fitted effect of over 40% in size
Method in brief: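 Viability in VM7Luc4E2 cells after 22 hr compound exposure under 0.1 nM 17beta-estradiol stimulation, by CellTiter-Fluor.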

[16] = qHTS assay to identify small molecule agonists of the sonic hedgehog signaling (Shh) pathway (AID 1259368; calls by dose curve;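 also: NIH/3T3-derived 3T3Gli1-Luc cells carrying a stable Gli1-driven firefly luciferase reporter; series mostly up to about 92 µM; nearly all actives have a fitted effect of over 15% in size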)
Method in brief: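 NIH/3T3-derived 3T3Gli1-Luc cells with stably integrated Gli1-driven firefly luciferase, 2,000 cells/well, compounds added after 4 hr. Incubated 24 hr at 37C, 5% CO2; luminescence read after 30 min with luciferase reagent at room temperature.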

[17] = target: Estrogen receptor beta (Homo sapiens) (UniProt Q92731); test: qHTS assay to identify small molecule agonists of the estrogen receptor beta (ER-beta) signaling pathway (AID 1259377; active = well fitted activation curve with a large enough effect in the signal ratio in the repeat runs, not every such curve was filed as active; the % refers to the signal ratio)
Method in brief: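 Measured by fluorescence intensity from a B/G FRET beta-lactamase substrate (2 h, room temperature) in ER-beta-UAS-bla HEK293T cells treated with DMSO-dissolved compounds for 16 hr at 37C and 5% CO2.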

[18] = qHTS assay to identify small molecule phospholipidosis (PLD) inducers (AID 1259344; active = well fitted curve in the direction sought with a large enough effect; an effect the other way counts as inactive or inconclusive)
Method in brief: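 HepG2 cells on collagen I, attached 4 h at 37 C, were co-treated with compound and LipidTOX Red dye for 24 h at 37 C, then fixed with paraformaldehyde plus Hoechst 33342 and imaged by high-content microscopy for phospholipid accumulation.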

[19] = qHTS RealTime-Glo MT Cell Viability Assay in HepG2 cells - 0 hour (AID 1224889); also: nearly all actives have a fitted effect of over 50% in size
Method in brief: as §1
% is scaled to controls: 0 for no effect and ±100 for the full control effect.

Chain of Estrogen receptor (Homo sapiens) (P03372 whole entry, looked up): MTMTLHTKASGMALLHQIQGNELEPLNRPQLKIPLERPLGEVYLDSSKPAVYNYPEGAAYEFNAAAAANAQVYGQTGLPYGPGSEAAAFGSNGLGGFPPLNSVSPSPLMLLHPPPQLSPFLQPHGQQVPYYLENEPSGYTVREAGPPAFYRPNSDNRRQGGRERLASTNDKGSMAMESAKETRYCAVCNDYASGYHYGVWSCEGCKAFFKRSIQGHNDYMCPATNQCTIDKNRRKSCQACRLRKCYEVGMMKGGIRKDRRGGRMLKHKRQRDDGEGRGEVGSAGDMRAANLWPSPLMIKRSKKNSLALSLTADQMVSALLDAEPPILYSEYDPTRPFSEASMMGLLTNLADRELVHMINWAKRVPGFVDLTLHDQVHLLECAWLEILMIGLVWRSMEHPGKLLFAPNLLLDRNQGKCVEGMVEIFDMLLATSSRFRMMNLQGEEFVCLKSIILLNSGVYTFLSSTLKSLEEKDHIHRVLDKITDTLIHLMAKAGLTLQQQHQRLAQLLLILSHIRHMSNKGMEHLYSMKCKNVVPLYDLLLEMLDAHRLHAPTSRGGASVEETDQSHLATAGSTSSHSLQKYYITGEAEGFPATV
Chain of Estrogen receptor beta (Homo sapiens) (Q92731 whole entry, looked up): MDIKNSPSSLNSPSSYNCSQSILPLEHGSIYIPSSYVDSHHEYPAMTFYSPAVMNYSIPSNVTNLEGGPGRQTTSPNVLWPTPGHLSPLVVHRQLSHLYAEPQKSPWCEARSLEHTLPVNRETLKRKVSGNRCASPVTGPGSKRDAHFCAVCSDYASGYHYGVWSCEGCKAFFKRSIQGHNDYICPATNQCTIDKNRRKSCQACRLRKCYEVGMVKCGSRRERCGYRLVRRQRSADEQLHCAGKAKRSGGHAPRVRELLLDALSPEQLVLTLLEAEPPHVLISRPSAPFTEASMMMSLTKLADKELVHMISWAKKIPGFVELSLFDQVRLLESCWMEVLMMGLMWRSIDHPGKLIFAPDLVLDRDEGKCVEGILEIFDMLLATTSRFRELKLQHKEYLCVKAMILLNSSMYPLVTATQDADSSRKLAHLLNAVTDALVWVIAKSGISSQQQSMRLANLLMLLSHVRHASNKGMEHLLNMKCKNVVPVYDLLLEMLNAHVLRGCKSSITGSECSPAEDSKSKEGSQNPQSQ

C=C(C)C(=O)O[C@H]1C[C@@H]2CC[C@@]1(C)C2(C)C
15.4 µM (active) and inactive: Potency [2]
inactive: outcome [1] | Potency [3] | outcome [4] | Potency [5] | outcome [6] | Potency [8] | outcome [9] | Potency [10] | Potency [11] | Potency [12] | Potency [13] | Potency [14]
2.71 µM (active) and inactive: Potency [7]

CN(C)CCC(c1ccc(Cl)cc1)c1ccccn1 (configuration not stated)
inactive: outcome [1] | Potency [2] | Potency [3] | outcome [4] | Potency [5] | Potency [15] | outcome [6] | Potency [8] | outcome [9] | Potency [14]
61.3 µM (active) and inactive: Potency [10]
active: Potency [11] 68.7 µM | Potency [12] 24.4 µM and 17.2 µM

CC(C)(N)CO
inactive: outcome [1] | Potency [2] | Potency [3] | outcome [4] | Potency [5] | Potency [15] | outcome [6] | Potency [7] | Potency [8] | outcome [9] | Potency [10] | Potency [11] | outcome [16] | Potency [12] | Potency [17] | Potency [13] | Potency [14]

O=C(O)c1cc(=O)c2c(OCC(O)COc3cccc4oc(C(=O)O)cc(=O)c34)cccc2o1
inactive: outcome [1] | Potency [2] | Potency [3] | outcome [4] | Potency [5] | Potency [15] | outcome [6] | Potency [7] | outcome [18] | Potency [8] | outcome [9] | Potency [10] | Potency [11] | Potency [12] | Potency [17] | Potency [13] | Potency [14]

O=C(O)[C@H](O)[C@@H](O)[C@H](O)[C@H](O)CO
inactive: outcome [1] | Potency [2] | Potency [3] | Potency [5] | Potency [15] | outcome [6] | outcome [18] | Potency [8] | outcome [9] | Potency [10] | Potency [11] | outcome [16] | Potency [12] | Potency [14]

COS(C)(=O)=O
inactive: outcome [1] | Potency [2] | Potency [3] | outcome [4] | Potency [5] | Potency [15] | outcome [6] | Potency [7] | Potency [8] | outcome [9] | Potency [10] | Potency [11] | Potency [12] | Potency [14]

CCCCCCCCCCCCCCCO
inactive: outcome [1] | Potency [2] | Potency [3] | outcome [4] | Potency [5] | Potency [15] | outcome [6] | Potency [8] | outcome [9] | Potency [11] | outcome [16] | Potency [17] | Potency [14]
27.5 µM (active) and inactive: Potency [12]
30.9 µM (active) and inactive: Potency [10]

O=C(O)c1cc(O)c(O)c(O)c1
inactive: outcome [1] | Potency [2] | Potency [3] | outcome [4] | Potency [5] | Potency [15] | outcome [6] | Potency [7] | outcome [18] | Potency [8] | outcome [9] | outcome [16]
55 µM (active) and inactive: Potency [14]
27.6 µM (active) and inactive: Potency [12]
61.7 µM (active) and inactive: Potency [10]

Cc1cccc(O)c1
inactive: outcome [1] | Potency [2] | Potency [3] | outcome [4] | Potency [5] | Potency [15] | outcome [6] | Potency [7] | Potency [8] | outcome [9] | Potency [10] | outcome [16] | Potency [12] | Potency [17] | Potency [13] | Potency [14]

CCN(CC)CCCC(C)Nc1ccnc2cc(Cl)ccc12 (configuration not stated)
inactive: activity change, negative = cytotoxic [1] 1.09% [at 6.97 µM] and -5.7% [at 15.8 µM] | activity change, negative = cytotoxicity [2] -16.8% [at 6.97 µM] | activity change, negative = cytotoxicity [3] -9.86% [at 6.97 µM] | activity change, negative = cytotoxicity [19] 3.19% [at 6.97 µM] and -4.4% [at 15.8 µM] | cytotoxicity increase [5] 3.33% [at 6.97 µM] and 10.4% [at 15.8 µM] | viability change, negative = cytotoxic [6] -8.89% [at 8.39 µM] | activity change, negative = inhibition [7] 35.5% [at 8.39 µM] and -0.903% [at 19 µM] | outcome [18] | activity change, negative = inhibition [8] 5.21% [at 8.39 µM] and -11.7% [at 19 µM] | activity change, negative = cytotoxicity [9] 1.29% [at 8.39 µM] and -0.194% [at 19 µM] | viability change, negative = cytotoxic [10] 4.99% [at 8.39 µM] and -9.75% [at 19 µM] | viability change, negative = cytotoxic [11] -9.15% [at 8.39 µM] and -19.2% [at 19 µM] | activity change, negative = inhibition [12] -20.4% [at 8.39 µM] | activation [17] 1.76% [at 8.39 µM] and 0.415% [at 19 µM] | activity, negative = inhibition [13] -11.4% [at 8.39 µM] | activity change, negative = cytotoxicity [14] -10.8% [at 8.39 µM]
active: Potency [12] 5.8 µM

CCN(CC)c1ccc(C(=O)c2ccccc2C(=O)O)c(O)c1
inactive: outcome [1] | Potency [2] | Potency [3] | outcome [4] | Potency [5] | Potency [15] | outcome [6] | Potency [7] | Potency [8] | outcome [9] | Potency [10] | Potency [11] | outcome [16] | Potency [12] | Potency [17] | Potency [13] | Potency [14]

O=C(O)c1ccc(C(=O)O)cc1
inactive: outcome [1] | Potency [2] | Potency [3] | outcome [4] | Potency [5] | Potency [15] | outcome [6] | Potency [8] | outcome [9] | Potency [10] | Potency [12] | Potency [14]

CCCCCCCC(=O)OC
inactive: outcome [1] | Potency [2] | Potency [3] | outcome [4] | Potency [5] | Potency [15] | outcome [6] | Potency [7] | Potency [8] | outcome [9] | Potency [10] | outcome [16] | Potency [12] | Potency [17] | Potency [13] | Potency [14]
